The list is not random: actives were taken first. Their share in the collection is about 3.1%.
Casp6 inh: inhibitors of human caspase-6 | AID 686996 | 350,000 compounds, 0.53% hits | P55212 | inhibition, % at 12.5 µM | purified caspase-6, Z-VEID-R110 cleavage fluorescence;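 active = mean inhibition across replicates at least about 35%, with every replicate also reaching that limit, limit read from the data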;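 also: 0% = median of neutral control wells and 100% = no fluorescence left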
Target sequence (P55212 24-179 limits assumed): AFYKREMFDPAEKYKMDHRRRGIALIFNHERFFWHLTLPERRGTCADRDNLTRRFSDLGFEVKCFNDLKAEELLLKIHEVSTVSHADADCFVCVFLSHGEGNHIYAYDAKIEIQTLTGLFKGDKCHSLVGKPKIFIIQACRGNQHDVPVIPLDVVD
Target sequence (P55212 194-293 limits assumed): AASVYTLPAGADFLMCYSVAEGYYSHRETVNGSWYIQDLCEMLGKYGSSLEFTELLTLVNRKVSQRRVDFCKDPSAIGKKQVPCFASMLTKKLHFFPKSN
SIRT5 inh: inhibitors of human sirtuin-5 desuccinylase. Purified SirT5, succinyl-peptide AMC, trypsin-coupled fluorescence. inhibition, % at 15 µM. 330,000 compounds, 1.1% hits; in the data active = inhibition above about 15%
ERAP1 HTS inh: ERAP1 (human) enzyme inhibition. recombinant ERAP1, Leu-AMC fluorescence, 60 min. 340,000 compounds, 0.15% hits. inhibition, % at 10.7 µM. Q9NZ08;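 active = mean replicate inhibition of at least 30%, or all replicates individually reaching that 30% level; inactive = mean below 30% and not every replicate reaching it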;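 also: 0% = neutral control wells and 100% = L-leucinethiol positive control wells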
FGF22 binding: binders of recombinant human FGF22 by thermal shift; SYPRO orange fluorescence; percent of sucrose octasulfate shift, DMSO zero; activity (Tm shift, normalised), % at 9.99 µM; 340,000 compounds, 1.5% hits; AID 651658;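 active = mean Tm shift, scaled 0 neutral to 100 positive control, at about 1.3% or above, every replicate too, limit read from the data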
Target sequence (Q9HCT0 whole entry, looked up): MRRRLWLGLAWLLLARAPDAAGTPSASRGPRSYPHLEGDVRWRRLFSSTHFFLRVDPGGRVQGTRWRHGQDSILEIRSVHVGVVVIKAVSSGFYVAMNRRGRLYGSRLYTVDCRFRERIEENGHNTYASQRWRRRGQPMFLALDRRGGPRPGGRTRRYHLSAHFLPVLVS
* hit, by the source's call; . = no result shown.

SMILES	Casp6 inh	SIRT5 inh	ERAP1 HTS inh	FGF22 binding
Cc1cccc(NC(=O)CS(=O)(=O)c2cn(CC(=O)N3CCOCC3)c3ccccc23)c1	1	9	.	0
CN(C)CC(=O)N[C@@H]1CC[C@@H](CCNC(=O)C2CCCC2)O[C@H]1CO	0	4	1	0
Cc1ccc2[nH]c3c(c2c1)CCCC3NCCO (stereo not given)	44*	-3	2	0
CCCn1c(N)c(C(=O)CSc2nnc(C3CC3)n2C2CC2)c(=O)[nH]c1=O	-1	.	1	43*
CCOc1ccc(NC(=O)CSc2ccc3nnc(-c4ccccn4)n3n2)cc1	-2	18*	5	0
O=C(O)c1cccc([N+](=O)[O-])c1C(=O)Nc1nc2ccccc2s1	0	2	0	43*
Cc1c(-n2c(SCC(C)C)nc3ccccc3c2=O)c(=O)n(-c2ccccc2)n1C	2	0	0	0
C/C=C/c1ccc([C@@H]2[C@@H](CO)N[C@@H]2CN(CC(C)C)C(=O)c2ccccn2)cc1	.	18*	.	0
C[C@H](CO)N1C[C@H](C)[C@H](CN(C)S(=O)(=O)c2cccc(F)c2)Oc2cc(C#CCN(C)C)ccc2S1(=O)=O	-1	5	-1	0
COc1cc(OC)c(C(=O)OCC(=O)Nc2cc(C)on2)cc1OC	0	2	-3	43*
COc1ccc(NC(=O)N(C)C[C@H]2Oc3ncc(C#CCN(C)C)cc3C(=O)N([C@@H](C)CO)C[C@@H]2C)cc1	-42	22*	-2	0
CCOc1ccc(NC(=O)CSc2nnc(C)n2CC)cc1	-3	1	0	0
CN(C)C(=O)C[C@@H]1CC[C@H]2[C@H](COc3ccc(NC(=O)c4cnccn4)cc3C(=O)N2C)O1	-1	-1	-1	0
C[C@@H]1CN([C@H](C)CO)S(=O)(=O)c2ccc(-c3cccnc3)cc2O[C@@H]1CN(C)Cc1cncnc1	-3	-2	0	0
CN(C)c1ccc(C=NNc2ccccn2)c(Cl)c1	-1	17*	-2	0
C[C@H]1CN([C@@H](C)CO)C(=O)Cc2cc(NC(=O)Nc3ccc(C(F)(F)F)cc3)ccc2O[C@@H]1CN(C)Cc1ccc(-c2ccccc2)cc1	0	6	8	0
CN(CC(=O)Nc1cccc(F)c1)C(=O)c1ccc(NC2CC2)c([N+](=O)[O-])c1	6	2	0	-1
O=C(NCCN1C(=O)S/C(=C\c2ccc(Cl)cc2Cl)C1=O)C1=COCCO1	39*	0	-1	-1
CCCCCCN1C[C@@H](n2cc(C3CC3)nn2)[C@H](O)C[C@@H]1c1ccc(OC)cc1	7	23*	1	0
C[C@@H]1CN([C@H](C)CO)C(=O)c2cccc(NC(=O)Nc3ccc4c(c3)OCO4)c2O[C@H]1CN(C)S(C)(=O)=O	1	-3	0	0
O=C(O)CCn1c(SCc2cccc3ccccc23)nc2ccccc21	1	-6	-1	.
COCC#Cc1ccc2c(c1)O[C@@H](CN(C)C(=O)Nc1ccccc1F)[C@@H](C)CN([C@@H](C)CO)S2(=O)=O	-1	2	3	1
O=C(O)C/C(=C\c1cc(Cl)c2c(c1)OCO2)c1nc2ccccc2s1	60*	14	-1	0
Cc1oc(-c2cc(F)ccc2F)nc1CN1CCN(C)C(=O)[C@@H]1C	0	2	-2	43*
O=C1c2cc(O)c(O)cc2OC(c2ccc(O)c(O)c2)C1O (stereo not given)	55*	3	-1	0
SMILES	Casp6 inh	SIRT5 inh	ERAP1 HTS inh	FGF22 binding
CO[C@H]1CN(C)C(=O)c2ccc(NC(C)=O)cc2OC[C@H](C)N(C(=O)C2CC2)C[C@@H]1C	2	3	0	.
Cc1nc(S/C(=C/c2ccc(-c3ccc(C(=O)O)cc3)o2)C(=O)O)n[nH]1	26	37*	.	0
CC1=NCCN1S(=O)(=O)c1c(C(C)C)cc(C(C)C)cc1C(C)C	-1	27*	8	0
CCN(C[C@H]1[C@@H](c2ccc(-c3ccccc3F)cc2)[C@@H](CO)N1C(C)=O)C(C)=O	-3	22*	-4	.
Cc1[nH]c2ccccc2c1C(=O)CCl	11	-2	-3	0
COc1ccc(-c2cc(C(F)F)n3ncc(C(=O)Nc4cc(C)on4)c3n2)cc1	2	1	-1	43*
O=c1cc(-c2c(O)c3ccccc3n(Cc3ccccc3)c2=O)[nH][nH]1	56*	0	1	0
CCCN1C[C@@H](C)[C@@H](OC)CN(C)C(=O)c2cc(NS(=O)(=O)c3ccccc3)ccc2OC[C@@H]1C	.	-2	.	0
O=C(O)C1Oc2cc3ccccc3cc2O1	55*	-1	2	0
Cc1cc(C)n(CC(C)NC(=O)CCc2nnc(CCc3ccccc3)o2)n1 (stereo not given)	-2	-5	-1	0
COc1ccc(C2C(C(C)=O)=C(O)C(=O)N2c2nccs2)c(OC)c1 (stereo not given)	0	2	0	45*
O=C(C1CCCCC1)N1C[C@H](n2cc(-c3ccc(F)cc3)nn2)[C@@H](O)C[C@@H]1c1ccccc1	3	2	-6	0
COc1ccc2c3c([nH]c2c1)[C@@H](CO)N(Cc1ccccc1)CC31CN(C(=O)NC(C)C)C1	.	.	-2	0
COc1ccc(CNC(=O)CSc2nc(C)cs2)cc1	-5	2	0	43*
C[C@H](CO)N1C[C@H](C)[C@@H](CN(C)CC2CCCCC2)Oc2ccc(NC(=O)Nc3ccccc3)cc2CC1=O	1	6	2	0
C[C@@H]1CN([C@H](C)CO)C(=O)Cc2cc(NS(=O)(=O)c3ccc(Cl)cc3)ccc2O[C@@H]1CN(C)Cc1ccc(Cl)c(Cl)c1	.	16*	-1	0
CCOC(=O)c1ccc(NC(=S)NCCCn2ccnc2)cc1	-18	-4	-3	0
COc1ccc2c3c([nH]c2c1)[C@H](CO)N(C(=O)NC(C)C)CC31CCN(C(=O)c2ccccn2)CC1	0	0	-5	0
Cc1ccc(CC(=O)Nc2ncc([N+](=O)[O-])s2)cc1	-2	0	3	0
C[C@H]1CCCCO[C@@H](CN(C)C(=O)c2ccccc2)[C@@H](C)CN([C@@H](C)CO)C(=O)c2cc(NC(=O)CCC(F)(F)F)ccc2O1	1	-4	-2	0
COCC(=O)Nc1ccc2c(c1)C(=O)N(C)C[C@@H](OC)[C@H](C)CN(Cc1ccccc1C(=O)O)[C@H](C)CO2	-3	-6	1	0
CCOc1ccc(C=NNc2ccc(S(=O)(=O)Nc3ccccc3C(=O)O)cc2[N+](=O)[O-])cc1	23	20*	-9	0
O=C(Nc1ccc(NC(=O)c2cccs2)cn1)c1ccccc1	1	4	-4	43*
CC(C)C#Cc1ccc([C@H]2[C@@H](CO)N3C(=O)CN(C(=O)C4CCCCC4)C[C@H]23)cc1	12	1	0	1
Cc1c(C)n(C)c2ccc(C(=O)NCCN3CCOCC3)cc12	-5	34*	-2	0
